Test results from PubChem BioAssay (EPA / NIEHS).
“And” between values parts separate entries of the source, which are not always exact repeats. Equal values may be shown once. A structure can be active in one record and inactive in another. The source made the active and inactive calls. Rule for the calls: active = hit-call score of the fitted dose curve at least 0.9, where 1 is the maximum; inactive = score below 0.9.

How the values were obtained:
Details in all cases: mRNA level, 48 h; actives raise or lower the signal
[1] = read-out: Peroxisomal acyl-coenzyme A oxidase 1 (ACOX1) gene, ACOX1 (gene 51); assay: LTEA_HepaRG_ACOX1: Life Technologies and Expression Analysis (LTEA) Assay for Peroxisomal acyl-coenzyme A oxidase 1 (ACOX1) gene using HepaRG (AID 2283467)
Outline: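 HepaRG, 48 h chemical exposure, 8-pt half-log series from 100 uM top, 0.5% DMSO vehicle, duplicates. Readout: ACOX1 mRNA by Fluidigm qRT-PCR, housekeeping-normalized; bidirectional fit vs DMSO baseline.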

[2] = read-out: Alkaline Phosphatase, Placental (ALPP) gene, ALPP (gene 250); assay: LTEA_HepaRG_ALPP: Life Technologies and Expression Analysis (LTEA) Assay for Alkaline Phosphatase, Placental (ALPP) gene using HepaRG (AID 2283468)
Outline: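 HepaRG cells plated 48 h, then exposed in duplicate for 48 h in serum-free induction medium to 8-point half-log series from 100 uM in 0.5% DMSO. ALPP mRNA by TaqMan qRT-PCR, normalized to ACTB/GAPDH/POLR2A; bidirectional fit versus DMSO.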

[3] = read-out: Bcl-2 (BAD) gene, BAD (gene 572); assay: LTEA_HepaRG_BAD: Life Technologies and Expression Analysis (LTEA) Assay for Bcl-2 (BAD) gene using HepaRG (AID 2283469)
Outline: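 HepaRG, 48 h exposure, 8-pt half-log curve from 100 uM in 0.5% DMSO, duplicates. Readout: TaqMan qRT-PCR for BAD mRNA, housekeeping-normalised (ACTB/GAPDH/POLR2A); gain or loss fitted against DMSO baseline.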

[4] = read-out: Bcl-2 (BAX) gene, BAX (gene 581); assay: LTEA_HepaRG_BAX: Life Technologies and Expression Analysis (LTEA) Assay for Bcl-2 (BAX) gene using HepaRG (AID 2283470)
Outline: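 Gene expression measured by Fluidigm qRT-PCR with three housekeeping genes for normalisation. HepaRG cells, plated 48 h beforehand, treated 48 h at up to 100 uM (8-point, half-log) in 0.5% DMSO. Bidirectional fitting versus DMSO.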

[5] = read-out: adenosine kinase (ADK) gene, ADK (gene 132); assay: LTEA_HepaRG_ADK: Life Technologies and Expression Analysis (LTEA) Assay for adenosine kinase (ADK) gene using HepaRG (AID 2283471)
Outline: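 ADK expression quantified by qRT-PCR, normalised to three housekeeping genes, after 48 h exposure of HepaRG cells to eight concentrations (top 100 uM, half-log steps, duplicate, 0.5% DMSO). Up- or down-regulation fitted relative to vehicle.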

[6] = read-out: Alpha-fetoprotein (AFP) gene, AFP (gene 174); assay: LTEA_HepaRG_AFP: Life Technologies and Expression Analysis (LTEA) Assay for Alpha-fetoprotein (AFP) gene using HepaRG (AID 2283472)
Outline: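 AFP transcript measured by TaqMan qRT-PCR with three housekeeping genes for normalization, after 48 h chemical treatment of HepaRG cells (top 100 uM, half-log steps, 0.5% DMSO). Gain or loss fitted against vehicle.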

[7] = read-out: Apolipoprotein A-V (APOA5) gene, APOA5 (gene 116519); assay: LTEA_HepaRG_APOA5: Life Technologies and Expression Analysis (LTEA) Assay for Apolipoprotein A-V (APOA5) gene using HepaRG (AID 2283474)
Outline: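 Differentiated HepaRG cells in serum-free induction medium, exposed 48 h in duplicate to eight half-log concentrations topping at 100 uM (0.5% DMSO). APOA5 mRNA by Fluidigm TaqMan qRT-PCR, normalized to ACTB, GAPDH and POLR2A; bidirectional fit versus DMSO.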

[8] = read-out: Apoptosis regulator Bcl-2 (Homo sapiens) (UniProt P10415); assay: LTEA_HepaRG_BCL2: Life Technologies and Expression Analysis (LTEA) Assay for Bcl-2 gene using HepaRG (AID 2283475)
Outline: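 qRT-PCR of BCL2 transcript, normalized to three housekeeping genes (ACTB, GAPDH, POLR2A), after 48 h chemical exposure of HepaRG cells; concentrations top 100 uM with half-log dilutions, 0.5% DMSO vehicle, duplicates; changes up or down fitted relative to vehicle.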

[9] = read-out: Bcl-2 (BID) gene, BID (gene 637); assay: LTEA_HepaRG_BID: Life Technologies and Expression Analysis (LTEA) Assay for Bcl-2 (BID) gene using HepaRG (AID 2283476)
Outline: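 Duplicate 48 h treatments of HepaRG cells in serum-free induction medium spanned 100 uM downward in half-log steps, 0.5% DMSO. Transcript change quantified by qRT-PCR against three housekeeping genes, fitted up or down versus DMSO.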

[10] = read-out: Caspase-3 (Homo sapiens) (UniProt P42574); assay: LTEA_HepaRG_CASP3: Life Technologies and Expression Analysis (LTEA) Assay for cysteine-aspartic acid protease (CASP3) using HepaRG (AID 2283477)
Outline: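 Differentiated HepaRG cells, plated 48 h, were treated in duplicate in serum-free induction medium for 48 h with eight half-log concentrations up to 100 uM in 0.5% DMSO. CASP3 mRNA measured by qRT-PCR, normalized to ACTB, GAPDH, POLR2A.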

[11] = read-out: Cytochrome P450 (CYP24A1), CYP24A1 (gene 1591); assay: LTEA_HepaRG_CYP24A1: Life Technologies and Expression Analysis (LTEA) Assay for Cytochrome P450 (CYP24A1) using HepaRG (AID 2283478)
Outline: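 HepaRG cells plated 48 h, then exposed in duplicate in serum-free induction medium for 48 h to 8-point half-log series from 100 uM in 0.5% DMSO. CYP24A1 mRNA by Fluidigm qRT-PCR, normalized to ACTB, GAPDH, POLR2A; bidirectional fit versus DMSO.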

[12] = read-out: Cytochrome P450 (CYP1A2), CYP1A2 (gene 1544); assay: LTEA_HepaRG_CYP1A2: Life Technologies and Expression Analysis (LTEA) Assay for Cytochrome P450 (CYP1A2) using HepaRG (AID 2283479)
Outline: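 Differentiated human HepaRG cells in serum-free induction medium exposed 48 hours in duplicate to 8 half-log concentrations from 100 uM, 0.5% DMSO. CYP1A2 mRNA quantified by qRT-PCR, normalized to ACTB, GAPDH and POLR2A; bidirectional fitting versus DMSO.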

[13] = read-out: cysteine-aspartic acid protease (CASP8), CASP8 (gene 841); assay: LTEA_HepaRG_CASP8: Life Technologies and Expression Analysis (LTEA) Assay for cysteine-aspartic acid protease (CASP8) using HepaRG (AID 2283480)
Outline: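 qRT-PCR readout of CASP8 mRNA, normalized to three housekeeping genes, after 48 h chemical exposure of HepaRG cells; 8-point half-log series, top 100 uM, 0.5% DMSO vehicle. Bidirectional curve fitting against DMSO baseline.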

[14] = read-out: Cytochrome P450 (CYP2B6), CYP2B6 (gene 1555); assay: LTEA_HepaRG_CYP2B6: Life Technologies and Expression Analysis (LTEA) Assay for Cytochrome P450 (CYP2B6) using HepaRG (AID 2283481)
Outline: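 Differentiated human HepaRG cells in serum-free induction medium, dosed in duplicate for 48 h over 8 half-log concentrations topping at 100 uM (0.5% DMSO). CYP2B6 mRNA measured by TaqMan qRT-PCR, normalized to ACTB, GAPDH, POLR2A; bidirectional fit versus DMSO.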

[15] = read-out: Cytochrome P450 2C19 (Homo sapiens) (UniProt P33261); assay: LTEA_HepaRG_CYP2C19: Life Technologies and Expression Analysis (LTEA) Assay for CYP2C19 using HepaRG (AID 2283482)
Outline: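 Differentiated HepaRG cells in serum-free induction medium exposed 48 h in duplicate, 8 concentrations from 100 uM by half-log steps in 0.5% DMSO. CYP2C19 mRNA measured by TaqMan qRT-PCR, normalized to ACTB, GAPDH, POLR2A. Bidirectional fit versus DMSO.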

[16] = read-out: CYP2C8 (gene 1558); assay: LTEA_HepaRG_CYP2C8: Life Technologies and Expression Analysis (LTEA) Assay for CYP2C8 using HepaRG (AID 2283483)
Outline: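 HepaRG (human liver line), 48 h chemical exposure, 8-pt half-log series from 100 uM, 0.5% DMSO vehicle. Readout: CYP2C8 transcript by qRT-PCR, housekeeping-normalized. Bidirectional fit vs DMSO baseline.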

[17] = read-out: CYP2C9 (gene 1559); assay: LTEA_HepaRG_CYP2C9: Life Technologies and Expression Analysis (LTEA) Assay for CYP2C9 using HepaRG (AID 2283484)
Outline: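 HepaRG, 48 h dosing, 8-pt half-log series, top 100 uM, 0.5% DMSO vehicle. Read-out: CYP2C9 transcript by TaqMan qRT-PCR, housekeeping-normalized (ACTB/GAPDH/POLR2A). Gain or loss fitted vs DMSO baseline.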

[18] = read-out: CYP2E1 (gene 1571); assay: LTEA_HepaRG_CYP2E1: Life Technologies and Expression Analysis (LTEA) Assay for CYP2E1 using HepaRG (AID 2283485)
Outline: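 CYP2E1 transcript measured by Fluidigm qRT-PCR against three housekeeping genes in human HepaRG cells treated 48 h (top 100 uM, half-log steps, 0.5% DMSO vehicle). Gain or loss fitted relative to DMSO baseline.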

[19] = read-out: CYP4A11 (gene 1579); assay: LTEA_HepaRG_CYP4A11: Life Technologies and Expression Analysis (LTEA) Assay for CYP4A11 using HepaRG (AID 2283486)
Outline: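 Differentiated HepaRG cells, 48 h after plating, exposed in duplicate for 48 h to 8 half-log concentrations up to 100 uM in 0.5% DMSO in serum-free induction medium. CYP4A11 mRNA measured by TaqMan qRT-PCR, normalized to ACTB, GAPDH and POLR2A.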

[20] = read-out: Cytochrome P450 3A4 (Homo sapiens) (UniProt P08684); assay: LTEA_HepaRG_CYP3A4: Life Technologies and Expression Analysis (LTEA) Assay for CYP3A4 using HepaRG (AID 2283487)
Outline: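 Differentiated HepaRG cells, plated 48 h, then dosed 48 h in serum-free induction medium with 0.5% DMSO, 8 half-log concentrations up to 100 uM, duplicate. CYP3A4 mRNA by qRT-PCR, normalized to ACTB/GAPDH/POLR2A; bidirectional fit versus DMSO.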

Measured: AC50

Chain of Cytochrome P450 3A4 (Homo sapiens) (P08684 whole entry, looked up): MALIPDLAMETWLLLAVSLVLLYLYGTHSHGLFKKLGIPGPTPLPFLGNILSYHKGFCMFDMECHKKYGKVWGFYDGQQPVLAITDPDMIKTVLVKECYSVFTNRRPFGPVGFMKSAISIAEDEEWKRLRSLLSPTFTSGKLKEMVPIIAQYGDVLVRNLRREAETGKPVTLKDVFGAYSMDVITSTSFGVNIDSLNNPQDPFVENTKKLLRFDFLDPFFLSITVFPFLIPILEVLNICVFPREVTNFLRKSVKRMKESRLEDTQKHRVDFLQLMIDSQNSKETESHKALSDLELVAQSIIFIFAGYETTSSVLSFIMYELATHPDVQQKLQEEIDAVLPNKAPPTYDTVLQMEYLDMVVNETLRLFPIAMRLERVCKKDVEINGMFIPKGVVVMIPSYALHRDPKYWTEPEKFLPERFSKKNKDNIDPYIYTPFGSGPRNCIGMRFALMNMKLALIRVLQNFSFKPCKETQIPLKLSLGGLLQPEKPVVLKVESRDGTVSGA
Chain of Apoptosis regulator Bcl-2 (Homo sapiens) (P10415 whole entry, looked up): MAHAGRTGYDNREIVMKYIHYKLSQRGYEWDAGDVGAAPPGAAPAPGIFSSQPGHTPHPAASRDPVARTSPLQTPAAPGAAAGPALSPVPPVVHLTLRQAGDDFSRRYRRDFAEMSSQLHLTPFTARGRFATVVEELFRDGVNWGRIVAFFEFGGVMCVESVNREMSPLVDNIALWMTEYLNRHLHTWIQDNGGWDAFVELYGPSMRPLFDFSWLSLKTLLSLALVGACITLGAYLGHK
Chain of Cytochrome P450 2C19 (Homo sapiens) (P33261 whole entry, looked up): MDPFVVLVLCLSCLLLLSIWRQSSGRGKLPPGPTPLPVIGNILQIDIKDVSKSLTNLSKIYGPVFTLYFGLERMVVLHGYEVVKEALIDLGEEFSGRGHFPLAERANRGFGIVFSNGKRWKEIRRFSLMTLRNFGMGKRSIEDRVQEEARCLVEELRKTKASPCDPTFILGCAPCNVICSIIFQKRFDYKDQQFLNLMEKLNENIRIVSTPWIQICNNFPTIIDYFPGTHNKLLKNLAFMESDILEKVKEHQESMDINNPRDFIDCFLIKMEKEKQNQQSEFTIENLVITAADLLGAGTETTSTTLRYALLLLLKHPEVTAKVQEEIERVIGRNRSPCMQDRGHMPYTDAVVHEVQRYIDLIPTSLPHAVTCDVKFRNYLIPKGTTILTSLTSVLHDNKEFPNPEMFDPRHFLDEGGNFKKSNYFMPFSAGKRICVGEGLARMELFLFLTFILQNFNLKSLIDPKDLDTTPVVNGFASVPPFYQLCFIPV
Chain of Caspase-3 (Homo sapiens) (P42574 whole entry, looked up): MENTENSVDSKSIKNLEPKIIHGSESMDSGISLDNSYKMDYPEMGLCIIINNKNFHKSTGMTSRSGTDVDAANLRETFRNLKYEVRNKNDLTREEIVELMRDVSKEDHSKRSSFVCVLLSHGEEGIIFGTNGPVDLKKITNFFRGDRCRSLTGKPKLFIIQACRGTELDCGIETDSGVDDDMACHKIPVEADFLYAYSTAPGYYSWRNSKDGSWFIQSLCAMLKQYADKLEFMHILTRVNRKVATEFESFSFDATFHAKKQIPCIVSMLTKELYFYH

NC(=O)O
inactive: all assays above

CCOP(=S)(OCC)Oc1nc(Cl)c(Cl)cc1Cl
active: [12] 50 µM | [14] 11.4 µM | [15] 23.8 µM | [18] 50 µM | [20] 37.2 µM
inactive: all other assays above

CC(C)(C)c1cc(O)ccc1O
inactive: all assays above

COc1cc(-c2ccc(N)c(OC)c2)ccc1N
inactive: [1] | [2] | [3] | [4] | [5] | [7] | [8] | [9] | [10] | [11] | [13] | [15] | [16] | [17] | [20]
active: [6] 50 µM | [12] 23.6 µM and 25.8 µM | [14] 3.49 µM and 4.26 µM | [17] 77.4 µM | [18] 38.1 µM and 24.1 µM | [19] 62.6 µM and 50 µM | [20] 19.9 µM

Cn1sc(Cl)cc1=O
inactive: all assays above

Cc1ccccc1N
inactive: all assays above

ClC1(Cl)C2(Cl)C3(Cl)C4(Cl)C(Cl)(Cl)C5(Cl)C3(Cl)C1(Cl)C5(Cl)C24Cl (configuration not stated)
active: [12] 15.8 µM | [14] 0.73 µM | [15] 3.41 µM | [18] 4.06 µM | [19] 20 µM | [20] 4.01 µM
inactive: all other assays above
